# PubChem BioAssay (NCI)
# The panel holds about 83,000 compounds, 20% with a hit somewhere; the sample as a whole holds those more often.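 Assay: single dose, 48 h. Readout: percent growth (0 = no net growth; negative = cell death). Active: <10.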 A number with no mark means an inactive call. The source made the active and inactive calls.
# Columns and labels:
# Experiment in all cases: NCI-60 one-dose screen, 48 h (100 = growth as untreated, 0 = no growth, -100 = all killed)
# Settings in all cases: 10 µM unless noted
# NCI-H23 lung = test system: NCI-H23 lung
# NCI-H226 lung = test system: NCI-H226 lung
# NCI-H322M lung = test system: NCI-H322M lung
# HOP-62 NSCLC = test system: HOP-62 NSCLC
# NCI-H460 lung = test system: NCI-H460 lung
# HOP-92 NSCLC = test system: HOP-92 NSCLC
# NCI-H522 lung = test system: NCI-H522 lung
# A549/ATCC NSCLC = test system: A549/ATCC NSCLC
# 786-0 renal = test system: 786-0 renal
# COLO 205 colon = test system: COLO 205 colon
# DU-145 prostate = test system: DU-145 prostate
# K-562 leukemia = test system: K-562 leukemia
# MALME-3M melanoma = test system: MALME-3M melanoma
# MDA-MB-231 breast = test system: MDA-MB-231 breast
# SF-268 CNS = test system: SF-268 CNS
# SF-295 CNS = test system: SF-295 CNS
# SF-539 CNS = test system: SF-539 CNS
# UACC-257 melanoma = test system: UACC-257 melanoma
# M14 melanoma = test system: M14 melanoma
SMILES,growth (NCI-H23 lung),growth (NCI-H226 lung),growth (NCI-H322M lung),growth (HOP-62 NSCLC),growth (NCI-H460 lung),growth (HOP-92 NSCLC),growth (NCI-H522 lung),growth (A549/ATCC NSCLC),growth (786-0 renal),growth (COLO 205 colon),growth (DU-145 prostate),growth (K-562 leukemia),growth (MALME-3M melanoma),growth (MDA-MB-231 breast),growth (SF-268 CNS),growth (SF-295 CNS),growth (SF-539 CNS),growth (UACC-257 melanoma),growth (M14 melanoma)
CC(C)CCSc1nc(NNC(N)=O)c(C#N)c(-c2ccccc2)n1,91.3%,96.6%,106%,105%,112%,86.1%,97.4%,106%,75.2%,121%,117%,99.2%,99.7%,99.6%,101%,96.9%,94.8%,102%,71.7%
COc1ccc(C(O)c2cc3c(N)c(C(=O)Nc4ccc(Br)cc4)sc3nc2C)cc1 (centres undefined),38.1%,42.4%,39.4%,23%,6.2% (active),44.1%,6.85% (active),24.3%,50.3%,11.3%,-4.27% (active),3.49% (active),24.8%,54.1%,45.4%,21.6%,27.2%,32.3%,3.91% (active)
COc1ccc(Cc2nc3cc(OC)c(OC)cc3c(=O)[nH]2)cc1,59.6%,98%,167%,140%,89.4%,108%,52.1%,-5.67% (active),86.9%,68.5%,39.5%,115%,273%,73.3%,30.5%,65.3%,100%,4.95% (active),48.8%
c1ccc(C2CC(c3cccc(Nc4ccncc4)c3)=NN2c2ccccc2)cc1 (centres undefined),85.8%,96.1%,82.5%,71.1%,-41.9% (active),55.5%,89.1%,50.9%,68.4%,-58% (active),67.7%,0.756% (active),-12.1% (active),75.3%,86.6%,78.6%,78.1%,34%,-57.4% (active)
COc1cc2ncnc(Nc3ccc(C(=O)/C=C/c4ccc(C(F)(F)F)cc4F)cc3)c2cc1OC,99.5%,92.7%,99.7%,144%,108%,113%,98.3%,95.2%,85.6%,160%,107%,58.4%,106%,90.7%,96.2%,95.8%,93.7%,111%,97.9%
CC1(C)CN(Cc2ccccc2)CCN1Cc1ccccc1,104%,95%,103%,108%,106%,96.3%,91.8%,89.5%,99.6%,112%,114%,98.8%,116%,101%,105%,101%,107%,89.1%,107%
Cc1c2c(cc[n+]1Cc1ccccc1)c1ccc(OCc3ccccc3)cc1n2Cc1ccccc1,-12.2% (active),-12% (active),-26.9% (active),-70.9% (active),-87.5% (active),-67.9% (active),-47.1% (active),4.01% (active),-87.4% (active),-82.3% (active),-33.6% (active),-25% (active),-73.6% (active),-85.1% (active),-90.4% (active),-69.2% (active),-5.52% (active),-0.651% (active),-87.9% (active)
COc1ccc(C(O)c2cc3c(N)c(C(=O)Nc4ccc(Cl)cc4)sc3nc2C)cc1 (centres undefined),32.7%,45.3%,44.6%,29.2%,5.37% (active),49.3%,7.8% (active),29.5%,55.2%,13.6%,6.92% (active),3.42% (active),21%,41.8%,42.8%,14.5%,20.7%,56.4%,7.86% (active)
COc1c(Cl)cc(Cl)c2ccc(C=C3C(=O)NC(=S)NC3=O)nc12,101%,100%,113%,93.7%,103%,116%,92%,104%,-90.9% (active),113%,115%,102%,106%,113%,99.8%,102%,101%,102%,-56.2% (active)
COc1ccc(-c2nc(SCC(C)C)nc(N/N=C(/C)c3ccc(OC)c(OC)c3)c2C#N)cc1,89.7%,94.1%,79.7%,86.9%,65.9%,38.4%,80.8%,99.8%,96.9%,110%,87.7%,69.5%,88.9%,74.5%,79.1%,92.8%,80.9%,105%,94%
CS(=O)(=O)Nc1cc(-c2ccc3ncnc(Nc4ccc5[nH]ncc5c4)c3c2)cnc1Cl,86%,75%,74.1%,55.2%,94.1%,0.913% (active),60.6%,91.8%,79.6%,81.7%,82.4%,90.1%,60.9%,79.5%,53.8%,88%,67.7%,35.4%,80.8%
Clc1nc(Cl)c2ncn(CC3(Cn4cnc5c(Cl)nc(Cl)nc54)COC3)c2n1,-70.2% (active),-81.3% (active),-100% (active),-82.3% (active),-65.5% (active),-91.9% (active),-89.1% (active),-77% (active),-98.7% (active),-76.6% (active),-100% (active),-70.4% (active),-69.8% (active),-88.9% (active),-73.7% (active),-83.6% (active),-93.4% (active),-90.9% (active),-92.7% (active)
Cn1c(COC(=O)NCCn2ccnc2)nc2c(N3CCOCC3)nc(-c3ccccc3)nc21,-74.8% (active),-53.8% (active),33.4%,-40.4% (active),-72.1% (active),-75.2% (active),-54.7% (active),-36.2% (active),-89.7% (active),-57.3% (active),-89.9% (active),4.31% (active),-93.9% (active),-90.6% (active),-61.6% (active),18%,-99.6% (active),-56.7% (active),-72.5% (active)
Cc1[nH]n(C(=O)c2ccncc2)c(=O)c1N=Nc1ccc(F)c(Cl)c1,92.1%,91.9%,110%,95.8%,109%,89.7%,103%,107%,92.9%,126%,139%,21.4%,104%,100%,94.2%,91.1%,97%,11.7%,99.8%
COc1cccc2c1C(=O)c1c(O)c3c(c(O)c1C2=O)C[C@@](O)(C(=O)CO)C[C@@H]3O[C@H]1C[C@H](N)[C@@H](O)[C@H](C)O1,-25% (active),-41.8% (active),13.6%,-18% (active),1.64% (active),-26% (active),-55.2% (active),-22.5% (active),12.1%,-86.6% (active),-26.8% (active),1.44% (active),-50.7% (active),1.94% (active),-15.4% (active),-16.1% (active),-23.9% (active),-49.3% (active),-47.4% (active)
CN(C)C(=O)OCc1nc2c(N3CCOCC3)nc(-c3ccccc3)nc2n1C,-67.3% (active),-66.1% (active),53.4%,-46.9% (active),-71.8% (active),-68.4% (active),-46.8% (active),-29.6% (active),-71.3% (active),-70.5% (active),-74.4% (active),5.32% (active),-92.8% (active),-86.5% (active),-59.9% (active),29.9%,-98.3% (active),-65.4% (active),-54.5% (active)
